± gives the standard deviation of the averaged measurements.
Tested on: IL-6-GFP PC-9
Experiment: cell viability (CCK-8 OD) relative to DMSO control (fraction of control); higher = more viable cells
Conditions: compound concentration: 10 uM; treatment time: 48 h
Summary of the method: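 Each well's viability is its CCK-8 optical density divided by that of the vehicle control well. The cells, PC-9 and PC-9GR lung cancer lines overexpressing IL-6-GFP from a lentiviral construct, were seeded at 3000 cells/well in 96-well plates and exposed for 48 h to each compound of a purchased 510-compound library at a final 10 μM, in two independent replicates.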

In order of falling cell viability:
1. Cc1ccc(-c2ncc(Cl)cc2-c2ccc(S(C)(=O)=O)cc2)cn1 [Etoricoxib]  1.21 ± 0.029
2. O=C(Nc1cnn2ccc(N3CCCC3c3cc(F)ccc3F)nc12)N1CCC(O)C1.O=S(=O)(O)O (stereo not drawn) [Larotrectinib (LOXO-101) sulfate]  1.14 ± 0.12
3. Cl.O=C(OCC(O)CO)c1ccccc1Nc1ccnc2cc(Cl)ccc12 (stereo not drawn) [Glafenine HCl]  1.05 ± 0.25
4. Cc1ccc(Nc2nccc(N(C)c3ccc4c(C)n(C)nc4c3)n2)cc1S(N)(=O)=O [Pazopanib]  0.725 ± 0.062
5. CNC(=O)c1cc(Oc2ccc(NC(=O)Nc3ccc(Cl)c(C(F)(F)F)c3)cc2)ccn1.Cc1ccc(S(=O)(=O)O)cc1 [Sorafenib Tosylate]  0.524 ± 0.017
6. CN1CCN(c2ccc(C(=O)Nc3n[nH]c4ccc(Cc5cc(F)cc(F)c5)cc34)c(NC3CCOCC3)c2)CC1 [Entrectinib (RXDX-101)]  0.515 ± 0.14
7. NCCNc1ccc(NCCN)c2c1C(=O)c1ccncc1C2=O.O=C(O)/C=C\C(=O)O.O=C(O)/C=C\C(=O)O [Pixantrone Maleate]  0.3518 ± 0.00067
8. CCC(C)n1ncn(-c2ccc(N3CCN(c4ccc(OCC5COC(Cn6cncn6)(c6ccc(Cl)cc6Cl)O5)cc4)CC3)cc2)c1=O (stereo not drawn) [Itraconazole]  0.269 ± 0.17

Reference: the supplement of paper PMC8866396
